The text below walks through data of PubChem BioAssay (EPA / NIEHS).

In general, AC50 refers to the midpoint of the concentration-response curve, whichever way the signal moves.

Activity calls are given as the source filed them. How the source made its calls: active means hit-call score of the fitted dose curve at least 0.9, where 1 is the maximum; inactive means score below 0.9.

A short description of assay [1]: CEETOX_H295R_CORTIC: CeeTox H295R High-throughput Steroidogenesis Assay for Corticosterone (CORTIC) (AID 2283437).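 Further: corticosterone secreted into medium quantified by mass spectrometry.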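 On AC50: human H295R adrenal cells prestimulated with forskolin before chemical exposure.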 To be noted: actives raise or lower the signal. The method, boiled down: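 H295R adrenal cells prestimulated 48 hours with 10 uM forskolin, then exposed 48 hours to chemical in 0.1% DMSO. Corticosterone in medium measured by HPLC-MS/MS after MTBE extraction; MTT viability in the same wells; bidirectional fit versus DMSO.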

Assay [2] in a line: CEETOX_H295R_CORTISOL: CeeTox H295R High-throughput Steroidogenesis Assay for Cortisol (AID 2283438).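 Further: cortisol secreted into medium quantified by LC-MS/MS.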 To be noted: actives raise or lower the signal. Put shortly: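 Forskolin-primed H295R cells (10 uM, 48 h) treated 48 h with test chemical in 0.1% DMSO. Cortisol in medium quantified by MTBE extraction and HPLC-MS/MS; bidirectional fit vs DMSO, MTT viability in same wells.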
Assay [3] can be described thus: CEETOX_H295R_DOC: CeeTox H295R High-throughput Steroidogenesis Assay for DOC (AID 2283439). The following applies: actives raise or lower the signal. The method, boiled down:
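H295R cells prestimulated 48 h with 10 uM forskolin, then exposed 48 h to test chemical (0.1% DMSO final). Medium 11-deoxycorticosterone measured by HPLC-MS/MS after MTBE extraction; bidirectional fit vs DMSO, viability checked by MTT in same wells.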

A short description of assay [4]: CEETOX_H295R_ESTRADIOL: CeeTox H295R High-throughput Steroidogenesis Assay for Estradiol (AID 2283440).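 Further: estradiol secreted into medium quantified by LC-MS/MS after dansyl derivatisation.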 The following applies: actives raise or lower the signal. The method, boiled down: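 H295R, 48 h forskolin (10 uM) prestim → 48 h compound, 0.1% DMSO final. Estradiol in medium: MTBE extraction, dansyl chloride derivatization, LC-MS/MS. Fit bidirectional vs DMSO baseline; MTT viability in same wells.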

Assay [5] is described as follows: CEETOX_H295R_ESTRONE: CeeTox H295R High-throughput Steroidogenesis Assay for Estrone (AID 2283441).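 Further: estrone secreted into medium measured by LC-MS/MS after dansyl derivatization.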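 On AC50: human adrenal H295R cells prestimulated with forskolin for two days.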 The following applies: actives raise or lower the signal. The method, boiled down:
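H295R cells prestimulated 48 h with 10 uM forskolin, then exposed 48 h to chemicals in 0.1% DMSO final; estrone in medium extracted with MTBE, dansyl-derivatized, quantified by HPLC-MS/MS; bidirectional fitting versus DMSO, viability by MTT.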

Assay [6] is described as follows: CEETOX_H295R_PROG: CeeTox H295R High-throughput Steroidogenesis Assay for Progesterone (PROG) (AID 2283442).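 On AC50: human H295R adrenal cells primed with 10 µM forskolin before dosing.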 The following applies: actives raise or lower the signal. The method, boiled down: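 Progesterone read-out: HPLC-MS/MS on MTBE extracts of conditioned medium after 48 h chemical exposure of forskolin-primed (10 uM, 48 h) H295R cells. Gain or loss of signal was fitted relative to DMSO baseline.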

Read-out in assay [7]: Fatty acid synthase (Homo sapiens) (UniProt P49327)
The assay can be described thus: LTEA_HepaRG_FASN: Life Technologies and Expression Analysis (LTEA) Assay for Fatty Acid Synthase (FASN) using HepaRG (AID 2283448). To be noted: mRNA level, 48 h; actives raise or lower the signal. Put shortly:
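Differentiated HepaRG cells in serum-free induction medium exposed 48 h in duplicate to eight half-log concentrations, top 100 uM, 0.5% DMSO. FASN mRNA by qRT-PCR normalised to ACTB, GAPDH, POLR2A; bidirectional fit versus DMSO.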

Read-out in assay [8]: Cyclin D2 (CCND2), CCND2 (gene 894)
In words: LTEA_HepaRG_CCND2: Life Technologies and Expression Analysis (LTEA) Assay for Cyclin D2 (CCND2) using HepaRG (AID 2283449).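 Further: CCND2 transcript measured by TaqMan qRT-PCR and normalised to three housekeeping genes.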 The following applies: mRNA level, 48 h; actives raise or lower the signal. Put shortly: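 Chemicals in 0.5% DMSO, eight half-log concentrations from 100 uM top, were applied in duplicate for 48 h to human HepaRG cells in serum-free induction medium. CCND2 mRNA by TaqMan qRT-PCR, normalised to ACTB/GAPDH/POLR2A; bidirectional fit versus DMSO.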

Read-out in assay [9]: Cyclin D1 (CCND1), CCND1 (gene 595)
The assay can be described thus: LTEA_HepaRG_CCND1: Life Technologies and Expression Analysis (LTEA) Assay for Cyclin D1 (CCND1) using HepaRG (AID 2283451). To be noted: mRNA level, 48 h; actives raise or lower the signal. The method, boiled down: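 qRT-PCR (Fluidigm 96.96 array) read-out of transcript level, housekeeping-normalized (ACTB/GAPDH/POLR2A). HepaRG cells, 48 h chemical exposure, 8-point half-log series from 100 uM, 0.5% DMSO vehicle; gain or loss relative to DMSO baseline.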

Read-out in assay [10]: flavin-containing dimethylaniline monooxygenases 3 (FMO3), FMO3 (gene 2328)
The assay can be described thus: LTEA_HepaRG_FMO3: Life Technologies and Expression Analysis (LTEA) Assay for flavin-containing dimethylaniline monooxygenases 3 (FMO3) using HepaRG (AID 2283453). To be noted: mRNA level, 48 h; actives raise or lower the signal. The method, boiled down: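 Differentiated HepaRG cells in serum-free induction medium, exposed 48 h in duplicate to 8 half-log concentrations up to 100 uM in 0.5% DMSO. FMO3 mRNA by qRT-PCR, normalized to ACTB, GAPDH, POLR2A; bidirectional fit vs DMSO.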

Read-out in assay [11]: Cytochrome P450 (CYP1A1), CYP1A1 (gene 1543)
In words: LTEA_HepaRG_CYP1A1: Life Technologies and Expression Analysis (LTEA) Assay for Cytochrome P450 (CYP1A1) using HepaRG (AID 2283454). To be noted: mRNA level, 48 h; actives raise or lower the signal. The method, boiled down: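 qRT-PCR read-out: CYP1A1 transcript normalized to three housekeeping genes, fitted bidirectionally against 0.5% DMSO vehicle baseline. Human HepaRG cells, 48 h chemical exposure, 8-point half-log series topping at 100 uM.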

Read-out in assay [12]: CFLAR gene, CFLAR (gene 8837)
The assay can be described thus: LTEA_HepaRG_CFLAR: Life Technologies and Expression Analysis (LTEA) Assay for CFLAR gene using HepaRG (AID 2283455). The following applies: mRNA level, 48 h; actives raise or lower the signal. Put shortly: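 Differentiated HepaRG cells in serum-free induction medium were exposed 48 h in duplicate to eight half-log concentrations up to 100 uM in 0.5% DMSO; mRNA measured by TaqMan qRT-PCR, normalized to ACTB, GAPDH, POLR2A; bidirectional fitting versus DMSO.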

Read-out in assay [13]: Forkhead box O1 (FOXO1), FOXO1 (gene 2308)
The assay can be described thus: LTEA_HepaRG_FOXO1: Life Technologies and Expression Analysis (LTEA) Assay for Forkhead box O1 (FOXO1) using HepaRG (AID 2283456). The following applies: mRNA level, 48 h; actives raise or lower the signal. Put shortly:
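Differentiated HepaRG cells, in serum-free induction medium with 0.5% DMSO, exposed 48 h in duplicate to 8-point half-log series from 100 uM. FOXO1 mRNA measured by TaqMan qRT-PCR, normalized to ACTB, GAPDH, POLR2A; bidirectional fit versus DMSO.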

Read-out in assay [14]: growth arrest and DNA damage 45 (GADD45A), GADD45A (gene 1647)
The assay can be described thus: LTEA_HepaRG_GADD45A: Life Technologies and Expression Analysis (LTEA) Assay for growth arrest and DNA damage 45 (GADD45A) using HepaRG (AID 2283458). The following applies: mRNA level, 48 h; actives raise or lower the signal. Put shortly: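 Differentiated HepaRG cells exposed 48 h in serum-free induction medium to 8 concentrations, top 100 uM in half-log steps, 0.5% DMSO. GADD45A mRNA quantified by qRT-PCR, normalized to ACTB, GAPDH and POLR2A; bidirectional fit versus DMSO.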

Read-out in assay [15]: Forkhead box O3 (FOXO3), FOXO3 (gene 2309)
The assay can be described thus: LTEA_HepaRG_FOXO3: Life Technologies and Expression Analysis (LTEA) Assay for Forkhead box O3 (FOXO3) using HepaRG (AID 2283459). To be noted: mRNA level, 48 h; actives raise or lower the signal. The method, boiled down:
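Differentiated human HepaRG cells, 48 h post-plating, exposed in duplicate for 48 h in serum-free induction medium; 8-point half-log series from 100 uM in 0.5% DMSO. FOXO3 mRNA by TaqMan qRT-PCR, normalized to ACTB/GAPDH/POLR2A; bidirectional fit versus DMSO.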

Read-out in assay [16]: Tumor necrosis factor receptor superfamily member 6 (Homo sapiens) (UniProt P25445)
In words: LTEA_HepaRG_FAS: Life Technologies and Expression Analysis (LTEA) Assay for Fas cell surface death receptor (FAS) using HepaRG (AID 2283447). The following applies: mRNA level, 48 h; actives raise or lower the signal. The method, boiled down: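 Differentiated HepaRG cells in serum-free induction medium were exposed 48 h to 8 half-log concentrations up to 100 uM in 0.5% DMSO, in duplicate. FAS mRNA was measured by qRT-PCR normalised to ACTB, GAPDH and POLR2A; bidirectional fit versus DMSO.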

Read-out in assay [17]: catalase (CAT), CAT (gene 847)
In words: LTEA_HepaRG_CAT: Life Technologies and Expression Analysis (LTEA) Assay for catalase (CAT) using HepaRG (AID 2283452). To be noted: mRNA level, 48 h; actives raise or lower the signal. Put shortly: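 HepaRG cells in serum-free induction medium, 0.5% DMSO vehicle, exposed 48 h in duplicate over 8 half-log concentrations from 100 uM. CAT mRNA measured by qRT-PCR, normalized to ACTB, GAPDH, POLR2A; bidirectional fit versus DMSO.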

Read-out in assay [18]: Cyclin Dependent Kinase Inhibitor 1A (CDKN1A), CDKN1A (gene 1026)
In words: LTEA_HepaRG_CDKN1A: Life Technologies and Expression Analysis (LTEA) Assay for Cyclin Dependent Kinase Inhibitor 1A (CDKN1A) using HepaRG (AID 2283450). The following applies: mRNA level, 48 h; actives raise or lower the signal. The method, boiled down: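 HepaRG, 48 h dosing, 8-pt half-log series from 100 uM top, 0.5% DMSO vehicle, duplicates. Readout: TaqMan qRT-PCR of CDKN1A transcript, housekeeping-normalized (ACTB, GAPDH, POLR2A). Up/down curve fit relative to DMSO.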

Fatty acid synthase (Homo sapiens), sequence (P49327 whole entry, looked up): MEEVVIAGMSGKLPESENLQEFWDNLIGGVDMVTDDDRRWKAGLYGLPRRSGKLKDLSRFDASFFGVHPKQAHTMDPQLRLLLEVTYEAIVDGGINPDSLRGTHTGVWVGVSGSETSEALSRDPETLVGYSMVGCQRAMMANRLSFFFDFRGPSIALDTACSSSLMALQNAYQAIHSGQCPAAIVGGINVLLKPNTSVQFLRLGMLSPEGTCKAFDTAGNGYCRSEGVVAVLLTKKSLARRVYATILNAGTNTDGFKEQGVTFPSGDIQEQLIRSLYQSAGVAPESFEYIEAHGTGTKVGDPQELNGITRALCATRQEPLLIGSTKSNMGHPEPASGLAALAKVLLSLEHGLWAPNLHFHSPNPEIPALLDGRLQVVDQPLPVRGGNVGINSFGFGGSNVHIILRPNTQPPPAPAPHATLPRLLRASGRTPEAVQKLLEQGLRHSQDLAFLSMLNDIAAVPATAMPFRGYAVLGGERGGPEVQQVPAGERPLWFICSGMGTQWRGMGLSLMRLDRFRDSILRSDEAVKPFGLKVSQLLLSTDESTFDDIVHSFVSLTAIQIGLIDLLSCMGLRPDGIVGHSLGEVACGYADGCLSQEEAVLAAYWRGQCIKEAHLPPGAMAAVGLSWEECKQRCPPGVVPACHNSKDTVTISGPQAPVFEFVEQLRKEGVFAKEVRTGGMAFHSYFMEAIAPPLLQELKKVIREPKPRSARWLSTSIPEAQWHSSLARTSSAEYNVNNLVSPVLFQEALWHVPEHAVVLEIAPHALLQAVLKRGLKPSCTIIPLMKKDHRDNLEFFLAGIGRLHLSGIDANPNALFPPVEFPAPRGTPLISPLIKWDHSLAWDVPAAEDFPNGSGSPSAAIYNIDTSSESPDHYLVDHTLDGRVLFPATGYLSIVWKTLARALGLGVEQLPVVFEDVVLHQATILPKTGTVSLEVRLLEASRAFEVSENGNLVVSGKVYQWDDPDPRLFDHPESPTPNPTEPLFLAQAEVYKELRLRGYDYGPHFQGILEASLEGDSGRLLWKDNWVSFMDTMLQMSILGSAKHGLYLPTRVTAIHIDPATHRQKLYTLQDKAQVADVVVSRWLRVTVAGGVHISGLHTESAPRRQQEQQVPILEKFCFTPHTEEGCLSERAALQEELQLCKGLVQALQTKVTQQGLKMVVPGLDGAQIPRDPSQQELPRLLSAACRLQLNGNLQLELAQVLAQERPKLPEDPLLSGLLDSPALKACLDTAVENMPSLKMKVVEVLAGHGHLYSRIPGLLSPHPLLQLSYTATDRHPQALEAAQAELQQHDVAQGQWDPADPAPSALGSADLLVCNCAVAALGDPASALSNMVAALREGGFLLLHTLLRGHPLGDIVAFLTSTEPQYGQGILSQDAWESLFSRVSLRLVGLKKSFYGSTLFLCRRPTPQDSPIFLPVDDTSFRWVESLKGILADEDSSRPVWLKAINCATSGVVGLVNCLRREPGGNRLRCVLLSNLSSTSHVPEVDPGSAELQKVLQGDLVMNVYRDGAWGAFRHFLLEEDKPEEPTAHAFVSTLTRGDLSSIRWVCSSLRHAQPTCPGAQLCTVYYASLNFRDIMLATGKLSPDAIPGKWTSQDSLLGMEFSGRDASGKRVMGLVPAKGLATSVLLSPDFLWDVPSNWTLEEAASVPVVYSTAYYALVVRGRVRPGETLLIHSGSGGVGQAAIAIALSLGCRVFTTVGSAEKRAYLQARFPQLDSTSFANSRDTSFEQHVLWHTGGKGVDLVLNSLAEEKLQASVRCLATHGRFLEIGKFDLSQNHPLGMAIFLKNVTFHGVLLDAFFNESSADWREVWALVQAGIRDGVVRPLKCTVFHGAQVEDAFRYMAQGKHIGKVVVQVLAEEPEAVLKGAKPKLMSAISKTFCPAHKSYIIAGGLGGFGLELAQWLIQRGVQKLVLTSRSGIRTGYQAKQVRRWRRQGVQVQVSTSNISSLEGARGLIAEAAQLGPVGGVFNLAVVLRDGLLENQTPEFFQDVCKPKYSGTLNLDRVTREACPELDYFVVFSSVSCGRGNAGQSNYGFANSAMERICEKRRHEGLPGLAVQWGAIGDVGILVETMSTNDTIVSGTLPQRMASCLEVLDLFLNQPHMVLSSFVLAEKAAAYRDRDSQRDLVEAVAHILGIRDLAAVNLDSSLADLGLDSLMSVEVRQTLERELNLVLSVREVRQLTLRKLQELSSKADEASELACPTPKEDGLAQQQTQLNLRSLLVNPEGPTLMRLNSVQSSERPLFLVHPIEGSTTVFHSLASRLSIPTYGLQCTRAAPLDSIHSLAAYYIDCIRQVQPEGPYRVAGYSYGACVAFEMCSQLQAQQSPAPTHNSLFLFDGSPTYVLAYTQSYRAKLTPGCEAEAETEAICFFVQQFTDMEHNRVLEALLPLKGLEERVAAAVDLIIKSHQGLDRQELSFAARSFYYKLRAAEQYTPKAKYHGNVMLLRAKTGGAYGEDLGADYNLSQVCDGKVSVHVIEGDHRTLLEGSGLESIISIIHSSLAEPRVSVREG

On to `O=C(Nc1ccccc1-c1ccc(Cl)cc1)c1cccnc1Cl`, for which the result in assay [1], in assay [2], in assay [4], in assay [5], in assay [7] and in [8] was inactive. In addition, the outcome in assay [9], in [10], in assay [12], in [13], in [14] and in assay [15] was inactive. Besides, the results for the concentration at half-maximal activity (AC50) in assay [3], in assay [6] and in assay [11] were 9.59 µM (active), 13.1 µM (active) and 52.5 µM (active), respectively.

For the compound `CCOP(=S)(OCC)Oc1nc(Cl)n(C(C)C)n1`, the compound was classed as inactive in assay [1], in [2], in [3], in [16], in assay [8] and in [9]. Besides, the compound was called inactive in assay [17], in assay [12], in [13], in [14] and in assay [15]. Moreover, the AC50 in assay [6] is 61.8 µM (active); in assay [7], 30.5 µM (active); in assay [10] it was 24.7 µM (active); in [11], 9.25 µM (active).

Regarding `Cc1c(COC(=O)[C@@H]2[C@H](/C=C(\Cl)C(F)(F)F)C2(C)C)cccc1-c1ccccc1`, the compound was classed as inactive in [4], in assay [5], in assay [6], in [16], in assay [7] and in assay [8]. For the same compound, the compound was classed as inactive in assay [18], in assay [9], in assay [17], in assay [10], in assay [12] and in [13]. The result in assay [14] and in [15] was inactive. Moreover, in assay [11], the AC50 is 33.6 µM (active).

As to `CCN(CC)c1nc(C)cc(OP(=S)(OC)OC)n1`, the AC50 is 24.7 µM (active) in assay [1]; 36.2 µM (active) in [3]; 1.22 µM (active) in assay [4]; 1.62 µM (active) in assay [5]; 45.8 µM (active) in [6]; 27.4 µM (active) in assay [7]. For the same compound, the AC50 in assay [11] is 31.1 µM (active). In addition, the outcome in assay [2], in assay [8], in assay [18], in [9], in assay [17] and in assay [10] was inactive. Besides, the result in assay [12], in assay [13], in assay [14] and in assay [15] was inactive.
